Some test systems named below: NCI-H23 lung; NCI-H226 lung; NCI-H322M lung; HOP-62 NSCLC; NCI-H460 lung; HOP-92 NSCLC; NCI-H522 lung; A549/ATCC NSCLC; 786-0 renal; COLO 205 colon.
Common to all, as to assay: NCI-60 one-dose screen, 48 h (100 = growth as untreated, 0 = no growth, -100 = all killed)
Common to all, as to details: 10 µM unless noted

This is part of a sample that, as a whole, favours compounds with a hit. Of some 83,000 tested, about 20% had one in any assay.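 Step 1: grow cells in 96-well plates. Step 2: add test compound at a single concentration. Step 3: incubate 48 h. Step 4: record percent growth.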 Unmarked numbers belong to inactive results. The source made the active and inactive calls. How the source made its calls: active means growth percent below 10; inactive means the rest.

For `S=c1nc(-c2ccccc2)oc(=NC2CCCCC2)n1C1CCCCC1`, the growth was 61.1% in the assay on NCI-H23 lung; 105% in the assay with NCI-H226 lung; 28.3% in the assay with NCI-H322M lung; 62.8% in the assay with HOP-62 NSCLC; 10.7% in the assay with NCI-H460 lung; -24.9% (active) with HOP-92 NSCLC. For the same molecule, the growth in the assay on NCI-H522 lung was -25.6% (active); with A549/ATCC NSCLC it was 31.5%; in the assay with 786-0 renal, 43%; in the assay with COLO 205 colon, 58.8%.

As to `COc1ccc(C(=O)COC(=O)[C@H](C[Se][Se]C[C@H](NC(=O)c2ccc(Br)cc2F)C(=O)OCC(=O)c2ccc(OC)cc2)NC(=O)c2ccc(Br)cc2F)cc1`, the growth in the assay with NCI-H23 lung is -50.3% (active); in the assay with NCI-H226 lung, -69.5% (active); in the assay on NCI-H322M lung, 0.597% (active); with HOP-62 NSCLC it was -72.4% (active); in the assay with NCI-H460 lung, -36.6% (active); with HOP-92 NSCLC, -27.9% (active). Further, the growth in the assay with NCI-H522 lung is -69.5% (active); in the assay on A549/ATCC NSCLC, -3.84% (active); in the assay on 786-0 renal, -95.8% (active); in the assay on COLO 205 colon, -45.6% (active).

As for `COc1cc(C(=O)N/N=C/c2cc3cc(OCc4ccccc4)ccc3nc2OC)cc(OC)c1OC`, the growth in the assay on NCI-H23 lung was 90.2%; in the assay with NCI-H226 lung, 78.4%; with NCI-H322M lung it was 98%; in the assay on HOP-62 NSCLC, 83%; with NCI-H460 lung, 78.7%; with HOP-92 NSCLC it was 66.7%. For the same molecule, the growth in the assay with NCI-H522 lung is 70.2%; in the assay on A549/ATCC NSCLC it was 82.2%; with 786-0 renal it was 85.5%; in the assay on COLO 205 colon, 102%.

With `COc1ccc(-c2cc(-c3ccc(Cl)cc3)c(C#N)c(=O)n2CCCCCC(=O)Nc2ccccc2N)cc1`, the growth in the assay with NCI-H23 lung is 63.1%; in the assay on NCI-H226 lung, 72.9%; in the assay with NCI-H322M lung, 61.4%; with HOP-62 NSCLC, 41.8%; in the assay on NCI-H460 lung it was 26.7%; with HOP-92 NSCLC, 13%. The growth in the assay with NCI-H522 lung is 33.7%; in the assay on A549/ATCC NSCLC, 35.7%; with 786-0 renal it was 41.5%; in the assay on COLO 205 colon, 10.1%.

With `c1cc(-c2nnc(SSc3ncnc4nc[nH]c34)o2)ccn1`, the growth was 43% in the assay with NCI-H23 lung; 53.5% with NCI-H226 lung; 55.9% with NCI-H322M lung; 52.4% with HOP-62 NSCLC; 48.4% in the assay on NCI-H460 lung; 52.9% in the assay with HOP-92 NSCLC. Moreover, the growth is 6.68% (active) with NCI-H522 lung, 92.5% in the assay on A549/ATCC NSCLC, 13.8% in the assay on 786-0 renal and 67.7% in the assay on COLO 205 colon.

As to `CN(C)CCCNc1nc2ccccc2c2c(=O)c3cc(F)ccc3sc12`, the growth was 70.6% in the assay on NCI-H23 lung; 91.5% in the assay with NCI-H226 lung; 71.2% with NCI-H322M lung; 65% in the assay with HOP-62 NSCLC; -1.74% (active) in the assay on NCI-H460 lung; 24% in the assay on HOP-92 NSCLC. The growth was 39.2% in the assay with NCI-H522 lung, 57% in the assay with A549/ATCC NSCLC, 59.3% in the assay on 786-0 renal and -34.1% (active) with COLO 205 colon.

On to `COc1ccc(/C=N/Nc2cc(=O)[nH]c3ccc(Cl)cc23)cc1`, for which the growth in the assay on NCI-H23 lung was 20.2%; with NCI-H226 lung, 80.4%; with NCI-H322M lung it was 66.3%; with HOP-62 NSCLC, 71.9%; with NCI-H460 lung, 23.9%; in the assay on HOP-92 NSCLC, 70.8%. Besides, the growth was -42.7% (active) in the assay on NCI-H522 lung, 40.2% in the assay with A549/ATCC NSCLC, 62.1% in the assay on 786-0 renal and 83.3% in the assay on COLO 205 colon.

Turning to `CSc1ncccc1C(=O)OCC(=O)Nc1oc(C)c2c(C)n[nH]c(=O)c12`, the growth is 99.3% with NCI-H23 lung; 86.3% with NCI-H226 lung; 104% in the assay on NCI-H322M lung; 105% in the assay with HOP-62 NSCLC; 108% in the assay with NCI-H460 lung; 73.4% in the assay on HOP-92 NSCLC. For the same molecule, the growth was 84.2% with NCI-H522 lung, 103% in the assay on A549/ATCC NSCLC, 91.6% with 786-0 renal and 122% in the assay with COLO 205 colon.

As to `Cc1nn(-c2ccccc2)c(-n2ccnc2)c1/C=N/Nc1nc(-c2ccc(F)cc2)cs1`, the growth in the assay on NCI-H23 lung was 58.1%; in the assay on NCI-H226 lung, 50.3%; in the assay with NCI-H322M lung, 88.8%; in the assay on HOP-62 NSCLC, 98.8%; with NCI-H460 lung, 83.3%; in the assay on HOP-92 NSCLC it was 42.9%. For the same molecule, the growth is 73.6% in the assay with NCI-H522 lung, 65% with A549/ATCC NSCLC, 106% in the assay on 786-0 renal and 70.8% in the assay with COLO 205 colon.

Take `O=C(Nc1ccc(Cl)cc1F)c1cc(Cl)ccc1O`: the growth is -20% (active) in the assay with NCI-H23 lung; -9.16% (active) in the assay on NCI-H226 lung; -11.1% (active) in the assay on NCI-H322M lung; 7.55% (active) in the assay on HOP-62 NSCLC; -5.39% (active) with NCI-H460 lung; -21.7% (active) with HOP-92 NSCLC. In addition, the growth with NCI-H522 lung is -3.15% (active); in the assay with A549/ATCC NSCLC, 7.91% (active); in the assay on 786-0 renal, -0.322% (active); in the assay on COLO 205 colon it was 22.2%.

As to `CCc1cccc2c3c(sc12)C(c1ccc(F)cc1)C(C#N)=C(N)O3` (stereo not given), the growth in the assay with NCI-H23 lung is 33.6%; in the assay on NCI-H226 lung, 29.1%; in the assay with NCI-H322M lung it was 57.7%; with HOP-62 NSCLC, 48.7%; with NCI-H460 lung, 12.9%; in the assay on HOP-92 NSCLC, 78.9%. For the same molecule, the growth in the assay on NCI-H522 lung was 26.8%; in the assay with A549/ATCC NSCLC, 31.9%; in the assay on 786-0 renal it was 30%; in the assay on COLO 205 colon it was 5.48% (active).

Turning to `Nc1cc2c(cc1Br)-c1cc(Cl)ccc1C2=O`, the growth in the assay on NCI-H23 lung was 97.1%; in the assay with NCI-H226 lung, 81.1%; in the assay on NCI-H322M lung it was 102%; with HOP-62 NSCLC, 99.1%; with NCI-H460 lung it was 100%; in the assay with HOP-92 NSCLC, 87.6%. The growth in the assay with NCI-H522 lung was 96.1%; in the assay on A549/ATCC NSCLC, 96.7%; in the assay with 786-0 renal it was 98.6%; in the assay on COLO 205 colon it was 87.3%.

As for `CN1C(=O)CNC(=O)[C@H](NC(=O)c2nc3ccccc3cc2O)CSSC[C@H]1C(=O)NCCCc1nc2ccccc2cc1O`, the growth in the assay on NCI-H23 lung was 67.2%; in the assay with NCI-H226 lung it was 85.8%; in the assay on NCI-H322M lung, 70.6%; with HOP-62 NSCLC it was 81.8%; in the assay with NCI-H460 lung, 13.4%; with HOP-92 NSCLC it was 120%. Further, the growth is 60.4% in the assay on NCI-H522 lung, 48.3% with A549/ATCC NSCLC, 113% in the assay with 786-0 renal and -9.63% (active) with COLO 205 colon.

As to `COC1=C(C)C(=O)c2c(c(CCCl)c3n2CCC3O)C1=O` (stereo not given), the growth in the assay with NCI-H23 lung is -16.8% (active); in the assay on NCI-H226 lung, -30.8% (active); with NCI-H322M lung, -4.2% (active); in the assay on HOP-62 NSCLC, -11.2% (active); with NCI-H460 lung it was 4.7% (active); in the assay with HOP-92 NSCLC it was 103%. Further, the growth in the assay on NCI-H522 lung was -46.1% (active); in the assay on A549/ATCC NSCLC, 4.42% (active); with 786-0 renal, -21% (active); with COLO 205 colon, -59.2% (active).

The record behind these values is PubChem BioAssay (NCI).
